Results from the supplement of paper PMC7366291.
Structures can show the parent of a compound that is named as a salt. ± gives the standard deviation or the standard deviation of the averaged measurements.

Tests used:
Details in all cases: 25 µM; exposure: 24-48 hpf
[1] = system: Danio rerio Tg(wt1b:EGFP) embryo, pronephros; assay: glomerular separation, fold change vs DMSO control; higher = glomeruli further apart (abnormal)
Outline: (§1)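 Using a Fiji macro, distances and angles were calculated from 16 reference points set by hand on maximum projections of pronephroi imaged dorsally (470 nm, 10 z-slices) in agarose-filled 96-well plates. The dechorionated Tg(wt1b:EGFP) zebrafish embryos had received 25 μM compound in 0.5% DMSO in HEPES-buffered E3 with 0.003% PTU from 24 to 48 hpf at 28.5°C. Values more than 2 SD from a feature's mean were excluded. Each feature appears as a fold change over the mean of DMSO-treated embryos from the same day.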

[2] = system: Danio rerio Tg(wt1b:EGFP) embryo, pronephros; assay: glomerular width (mean of left and right), fold change vs DMSO control; higher = wider glomerulus
Outline: as §1

[3] = system: Danio rerio Tg(wt1b:EGFP) embryo, pronephros; assay: fraction of imaged embryos annotated as normal kidney; higher = less nephrotoxic; extreme values may be limits of the assay
Outline: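 The read-out is the proportion of embryos in each treatment manually annotated as normal-kidney. Exposure ran from 24 to 48 hpf at 28.5°C in 12-well plates, using dechorionated Tg(wt1b:EGFP) zebrafish embryos in 5 mM HEPES-buffered E3 with 0.003% PTU, 0.5% DMSO and 25 μM compound. For imaging, larvae were anaesthetised with tricaine, positioned dorsally in agarose-filled 96-well plates and captured by widefield fluorescence (470 nm, 10 z-slices), with scoring done on maximum projections.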

[4] = system: Danio rerio Tg(wt1b:EGFP) embryo, pronephros; assay: pronephric angle neck segment to proximal convoluted tubule (mean of left and right), fold change vs DMSO control; higher = larger pronephric angle
Outline: as §1

SMILES	glomerular separation [1]	glomerular width [2]	fraction of imaged embryos annotated as normal kidney [3]	pronephric angle neck segment [4]
Fc1ccc([C@@H]2CCNC[C@H]2COc2ccc3c(c2)OCO3)cc1 [Paroxetine Hydrochloride]	0.594 ± 0.17	1.03 ± 0.042	1	0.9885 ± 0.0011
CC(CN(C)C)CN1c2ccccc2CCc2ccccc21 (stereo not given) [Trimipramine maleate salt]	0.996 ± 0.29	1.06 ± 0.087	0.833	0.972 ± 0.048
CCC[C@@H]1C[C@@H](C(=O)N[C@@H]([C@H]2O[C@H](SC)[C@H](O)[C@@H](O)[C@H]2O)[C@H](C)Cl)N(C)C1 [Clindamycin hydrochloride]	0.862 ± 0.2	0.964 ± 0.053	0.917	0.995 ± 0.013
COC(=O)[C@H](c1ccccc1Cl)N1CCc2sccc2C1 [Clopidogrel]	1.06 ± 0.52	0.893 ± 0.055	0.833	1.05 ± 0.054
CCOc1cc(CC(=O)N[C@@H](CC(C)C)c2ccccc2N2CCCCC2)ccc1C(=O)O [Repaglinide]	1.44 ± 0.91	0.943 ± 0.028	0.75	1.06 ± 0.036
CC(Oc1ccccc1)C(=O)N[C@@H]1C(=O)N2[C@@H]1SC(C)(C)[C@@H]2C(=O)O (stereo not given in full) [Phenethicillin potassium salt]	0.88 ± 0.24	0.963 ± 0.057	0.667	0.989 ± 0.028
COC(=O)Nc1nc2cc(C(=O)c3cccs3)ccc2[nH]1 [Nocodazole]	1.86 ± 0.67	0.523 ± 0.024	0	1.87 ± 0.13
CCCCCCC[N+](CC)(CC)CCCCc1ccc(Cl)cc1 [Clofilium tosylate]	0.78 ± 0.37	1.04 ± 0.059	0.583	0.9834 ± 0.0086
CN(C)CCC=C1c2ccccc2COc2ccccc21 [Doxepin hydrochloride]	0.925 ± 0.22	0.99 ± 0.035	0.917	1.01 ± 0.076
CCN1CC(CCN2CCOCC2)C(c2ccccc2)(c2ccccc2)C1=O (stereo not given) [Doxapram hydrochloride]	0.953 ± 0.32	0.981 ± 0.0026	0.833	0.9542 ± 0.0079
CCc1c2c(nc3ccc(OC(=O)N4CCC(N5CCCCC5)CC4)cc13)-c1cc3c(c(=O)n1C2)COC(=O)[C@]3(O)CC [Irinotecan hydrochloride trihydrate]	1.09 ± 0.45	1.02 ± 0.022	0.667	1.02 ± 0.028
COc1ccnc(C[S+]([O-])c2nc3cc(OC(F)F)ccc3[nH]2)c1OC (stereo not given) [Pantoprazole sodium]	1.04 ± 0.33	1.042 ± 0.0056	0.833	1.062 ± 0.0021
CC1Cc2ccccc2N1NC(=O)c1ccc(Cl)c(S(N)(=O)=O)c1 (stereo not given) [Indapamide]	1.2 ± 0.88	0.904 ± 0.058	0.909	0.988 ± 0.041
O=C(c1ccc(OCCN2CCCCC2)cc1)c1c(-c2ccc(O)cc2)sc2cc(O)ccc12 [Raloxifene hydrochloride]	0.793 ± 0.18	0.98 ± 0.059	0.917	1.01 ± 0.025
CN1CCC(OC(c2ccccc2)c2ccccc2)CC1 [Diphenylpyraline hydrochloride]	1.02 ± 0.24	1.07 ± 0.053	1	0.963 ± 0.035
Cc1cc(C)nc(NS(=O)(=O)c2ccc(N)cc2)n1 [Sulfamethazine sodium salt]	1.11 ± 0.43	1.08 ± 0.048	0.917	1.01 ± 0.031
CN1CCN2c3ncccc3Cc3ccccc3C2C1 (stereo not given) [Mirtazapine]	0.964 ± 0.35	0.98 ± 0.037	1	0.994 ± 0.056
CN(C)CCc1c[nH]c2ccc(C[C@H]3COC(=O)N3)cc12 [Zolmitriptan]	0.75 ± 0.13	0.941 ± 0.034	0.833	1.03 ± 0.019
O=C1NCCN1c1ncc([N+](=O)[O-])s1 [Niridazole]	1.24 ± 0.57	0.867 ± 0.021	0.833	1.14 ± 0.077
CCCCC[C@H](O)/C=C/[C@@H]1[C@@H](C/C=C\CCCC(=O)O)[C@@H](O)C[C@H]1O [Dinoprost trometamol]	0.881 ± 0.18	1.01 ± 0.064	0.833	0.975 ± 0.043
COc1ccc(-c2cc(=O)c3c(O)cc(O[C@@H]4O[C@H](CO[C@@H]5O[C@@H](C)[C@H](O)[C@@H](O)[C@H]5O)[C@@H](O)[C@H](O)[C@H]4O)cc3o2)cc1O [Diosmin]	1.06 ± 0.42	0.996 ± 0.011	0.727	0.974 ± 0.032
CC(=O)OC[C@H]1O[C@@H]([S-])[C@H](OC(C)=O)[C@@H](OC(C)=O)[C@@H]1OC(C)=O.CCP(CC)CC.[Au+] [Auranofin]	1.55 ± 0.79	0.789 ± 0.038	0.417	1.19 ± 0.024
N=C(N)NC(=N)NCCc1ccccc1 [Phenformin hydrochloride]	0.95 ± 0.25	0.978 ± 0.021	0.917	0.956 ± 0.029
Cc1cc(C2CCCCC2)n(O)c(=O)c1 [Ciclopirox ethanolamine]	6.61 ± 0.93	0.503 ± 0.058	0	1.68 ± 0.05
CNCCC=C1c2ccccc2CCc2ccccc21 [Nortriptyline hydrochloride]	1.04 ± 0.35	0.9614 ± 0.0024	0.833	1.03 ± 0.011
